SW480 rerep: induces DNA re-replication in SW480 colon adenocarcinoma cells | Potency, µM (titrated, usually from 46.1 µM), for inactives: at the top dose re-replication activation, most hits filed as activators | AID 624297 | SW480 DNA re-replication, Hoechst DNA content imaging, 48 h | actives 1.8% (n = 340,000); note: potency is the fitted concentration of half-maximal effect; % of control where 0% means no effect; nearly all actives have a fitted effect of over 55% in size
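Quantitative HTS format with DMSO vehicle controls; 48 hr drug incubation at 37 C, then 40 min Hoechst staining and scanning imager measurement at 405 nm excitation.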
Giardia killer: Giardia lamblia killing. Giardia lamblia trophozoite viability. activity change, % at 7.66 µM, hits read low. actives 0.15% (n = 340,000); in the data active = activity change below about -80%; inconclusive = between about -30% and that limit;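 note: parasites exposed to compound for two days anaerobically before the ATP read; % is set by controls: 0 for no effect and ±100 for the full control effect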
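Each well holds 100 Giardia trophozoites and compound. After two days (48 hrs) at 37 deg C in anaerobic conditions, ATP is quantified by luminescence.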
Vif-A3G inh: blocks the Vif interaction with human APOBEC3G. Potency, µM (doses to about 46.1 µM), for inactives: at the highest dose activity, negative = active, most hits filed as inhibitors. actives 0.076% (n = 410,000). Q9HC16. HeLa A3G-eYFP + Vif (tagged APOBEC3G with the HIV-1 protein that degrades it), YFP fluorescence, overnight; note: potency is the fitted concentration of half-maximal effect; % is set by controls: 0 for no effect and ±100 for the full control effect; nearly all actives have a fitted effect of over 60% in size
Target sequence (Q9HC16 whole entry, looked up): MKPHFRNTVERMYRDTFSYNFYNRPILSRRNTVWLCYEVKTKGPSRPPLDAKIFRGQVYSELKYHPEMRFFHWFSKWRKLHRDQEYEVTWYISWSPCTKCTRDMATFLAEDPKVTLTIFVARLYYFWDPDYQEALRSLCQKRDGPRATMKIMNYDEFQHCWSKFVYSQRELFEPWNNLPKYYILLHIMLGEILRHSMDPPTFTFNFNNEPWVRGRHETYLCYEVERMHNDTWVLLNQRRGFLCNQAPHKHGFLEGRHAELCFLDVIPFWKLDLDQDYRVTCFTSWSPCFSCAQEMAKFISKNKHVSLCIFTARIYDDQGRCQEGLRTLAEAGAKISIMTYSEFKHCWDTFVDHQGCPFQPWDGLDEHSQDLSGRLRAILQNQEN
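HeLa cells stably expressing Vif and C-terminally eYFP-tagged A3G, seeded overnight at 37 deg C, then exposed to compound by pintool overnight at 37 deg C. Rise in yellow fluorescence (Ex 488/Em 500-530, Acumen) marks blocked Vif-driven A3G degradation.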
Vif-APOBEC3F blk: Vif-A3F binding inhibition | HeLa A3F-eYFP + Vif (tagged APOBEC3F with the HIV-1 protein that degrades it), YFP fluorescence increase | Potency, µM (titrated, usually from 46.1 µM), for the others: at the highest dose activity, negative = active | actives 0.2% (n = 390,000) | AID 602313; note: potency is the fitted concentration of half-maximal effect; % of control where 0% means no effect; nearly all actives have a fitted effect of over 65% in size
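HeLa cells stably expressing A3F-eYFP plus Vif, plated and incubated overnight at 37 deg C, then exposed to compounds overnight at 37 deg C. Blocked degradation read as raised yellow fluorescence (Ex 488/Em 500-530).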
MCF10A rereplic: DNA re-replication induction in MCF 10a cells | MCF 10A DNA re-replication, Hoechst nuclear intensity, 48 h | Potency, µM (highest dose often 46.1 µM), for the others: at the highest dose activity, positive = re-replication, hits mostly activators | actives 2.9% (n = 350,000); note: potency is the fitted concentration of half-maximal effect; % of control where 0% means no effect; nearly all actives have a fitted effect of over 50% in size
IL-1B inflam inh: blocks inflammasome-driven IL-1 beta release | THP-1 LPS/ATP IL-1B secretion, AlphaLISA, 16 h; stronger effect = lower value | AID 743279 | actives 4.7% (n = 360,000) | activity change, % at 57.5 µM; in the data active = activity change below about -50%; inconclusive = mostly about -30% to -49%; note: % is set by controls: 0 for no effect and ±100 for the full control effect
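THP-1 cells pretreated 1 hr with compounds (up to 57.5 uM final), then stimulated with LPS (250 ng/mL final) plus ATP (1.25 mM final); secreted IL-1B measured by AlphaLISA after 16 hr, decreased signal indicating inhibition.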
Active calls of the source: *; [ ] = remark or other dose. In the library only some 6.9% were active in any assay of this set; here they are far more common. Unless noted, calls come from the whole dose curve; as a rule, active = well fitted curve in the direction sought with a large enough effect; inconclusive = small, poorly fitted or top-dose-only effect, or another doubt; inactive = no such curve, though single readings can be large; an effect the other way counts as inactive or inconclusive.

Results for COc1ccc(NC(=O)c2oc3ccccc3c2NC(=O)Cc2ccc(F)cc2)c(OC)c1 ?
Vif-A3G inh: 1.8%; Vif-APOBEC3F blk: -3.2%

How did O=C(O)c1ccc(NC(=O)c2ccc(Cl)c(S(=O)(=O)N3CCCCCC3)c2)cc1 do in these assays?
Vif-A3G inh: -2.0%; Vif-APOBEC3F blk: -5.3%

What do the screens show for `CN1CCN(C(=O)c2ccc(N(Cc3ccc(Cl)cc3)S(C)(=O)=O)cc2)CC1`?
SW480 rerep: inconclusive; Giardia killer: 8.5; Vif-A3G inh: 1.3%; Vif-APOBEC3F blk: 3.1%; MCF10A rereplic: 5.8µM*; IL-1B inflam inh: 12.9

Results for COC(=O)c1sc(-c2ccc(Cl)cc2)cc1NC(=O)/C=C/C(=O)O ?
SW480 rerep: inconclusive; Giardia killer: -11.4; Vif-A3G inh: -23.3%; Vif-APOBEC3F blk: 4.8%; MCF10A rereplic: inconclusive; IL-1B inflam inh: -95.0*

What do the screens show for `NC(=O)C1CCN(CCS(=O)(=O)c2ccc(Cl)cc2)CC1`?
SW480 rerep: 18.4µM*; Giardia killer: -3.7; Vif-A3G inh: -10.5%; Vif-APOBEC3F blk: -10.3%; MCF10A rereplic: inconclusive; IL-1B inflam inh: -29.4

What do the screens show for `CCOC(=O)CSc1nc2c(sc3ccccc32)c(=O)n1Cc1ccc(OC)cc1`?
Vif-A3G inh: -0.1%; Vif-APOBEC3F blk: -3.5%

What do the screens show for `Cc1cccc(C)c1OCc1cc(=O)n2c3c(sc2n1)CCCC3`?
Vif-A3G inh: -15.5%; Vif-APOBEC3F blk: -1.4%

Results for Cc1cc(C)cc(NC(=O)C2CCN(c3cc(C)nc4c(-c5ccc(Cl)cc5)c(C)nn34)CC2)c1 ?
Vif-A3G inh: 2.2%; Vif-APOBEC3F blk: 1.5%

Results for Cc1cc2cc3c(cc2nc1SCc1ccccn1)OCCO3 ?
SW480 rerep: -3.8%; Giardia killer: -3.0; Vif-A3G inh: 0.6%; Vif-APOBEC3F blk: -9.2%; MCF10A rereplic: 7.8%; IL-1B inflam inh: 16.2

What do the screens show for `CCOC(=O)CN1N=C(/C=C/c2ccccc2)CCC1=O`?
SW480 rerep: -2.7%; Giardia killer: 3.0; Vif-A3G inh: 3.4%; Vif-APOBEC3F blk: 3.5%; MCF10A rereplic: 1.0%; IL-1B inflam inh: -4.9

What do the screens show for `COc1cccc(CNC(=O)c2cc(Sc3cccc(Cl)c3)nc3ccccc23)c1`?
Vif-A3G inh: 0.6%; Vif-APOBEC3F blk: 3.1%

What do the screens show for `O=C1CC(N2CCN(Cc3ccccc3)CC2)C(=O)N1CCc1ccccc1` (stereo not given)?
SW480 rerep: -5.0%; Giardia killer: 5.4; Vif-A3G inh: 2.2%; Vif-APOBEC3F blk: 0.1%; MCF10A rereplic: 25.9µM*; IL-1B inflam inh: 11.5

What do the screens show for `CN1CCN(C(=O)c2ccc3c(c2)N(C)C(=O)/C(=C/c2cccc(Cl)c2)S3)CC1`?
SW480 rerep: 4.4%; Giardia killer: -3.4; Vif-A3G inh: -0.5%; Vif-APOBEC3F blk: -15.2%; MCF10A rereplic: 13µM*; IL-1B inflam inh: -10.6

What do the screens show for `CN(C(=O)CCN1C(=O)/C(=C/c2ccc(F)cc2)SC1=S)C1CCS(=O)(=O)C1` (stereo not given)?
Vif-A3G inh: 1.9%; Vif-APOBEC3F blk: -7.9%; IL-1B inflam inh: -23.2

How did CC(C)C(=O)OCC(=O)[C@@]12OC(C3CCCCC3)O[C@@H]1CC1C3CCC4=CC(=O)C=C[C@]4(C)C3[C@@H](O)C[C@@]12C (stereo not given in full) do in these assays?
SW480 rerep: 11.9µM*; MCF10A rereplic: inconclusive

Results for O=C(Nc1ccc(Br)cc1)Nc1ccccc1F ?
SW480 rerep: -1.6%; Giardia killer: -21.2; Vif-A3G inh: -8.4%; Vif-APOBEC3F blk: 8.8%; MCF10A rereplic: 2.0%; IL-1B inflam inh: -66.0*

Results for O=C(CCNc1cc(Cl)cc(Cl)c1)c1cccs1 ?
SW480 rerep: 1.4%; Giardia killer: 13.4; Vif-A3G inh: -12.5%; Vif-APOBEC3F blk: 0.8%; MCF10A rereplic: 23.1µM*; IL-1B inflam inh: -7.7

Results for N=c1n(N)c2ccccc2n1CC(=O)c1ccc(Br)cc1 ?
SW480 rerep: 2.0%; Giardia killer: -22.2; Vif-A3G inh: -0.3%; Vif-APOBEC3F blk: 1.7%; MCF10A rereplic: 3.6%; IL-1B inflam inh: -93.7*

Results for CC1C/C(=C/c2ccccn2)C(=O)/C(=C/c2ccccn2)C1 (stereo not given) ?
SW480 rerep: 0.291µM*; Giardia killer: -14.9; Vif-A3G inh: inconclusive; Vif-APOBEC3F blk: 7.6%; MCF10A rereplic: 2.31µM*; IL-1B inflam inh: -54.1*

What do the screens show for `CC(=O)NC1=C(C#N)C(c2ccccc2)c2c(ccc3ccccc23)O1` (stereo not given)?
SW480 rerep: inconclusive; Giardia killer: -13.7; Vif-A3G inh: -20.4%; MCF10A rereplic: 1.84µM*; IL-1B inflam inh: 59.8

How did CCOc1ccc(C(C(=O)NCC2CCCO2)N(C(=O)c2snc(C(N)=O)c2N)c2ccc3c(c2)OCCO3)cc1 (stereo not given) do in these assays?
SW480 rerep: 19.7%; Giardia killer: 12.0; Vif-A3G inh: -4.5%; Vif-APOBEC3F blk: -11.8%; MCF10A rereplic: inconclusive; IL-1B inflam inh: -58.9*

How did CCC(C(=O)NC1CCCCC1)n1nc(C)c2sc3ccccc3c2c1=O (stereo not given) do in these assays?
Vif-A3G inh: -5.2%; Vif-APOBEC3F blk: -5.0%

How did COc1cccc(NC(=O)CN2C(=O)NC(Cc3c[nH]c4ccccc34)C2=O)c1 (stereo not given) do in these assays?
SW480 rerep: -5.9%; Giardia killer: -7.8; Vif-A3G inh: 0.2%; Vif-APOBEC3F blk: -1.4%; MCF10A rereplic: 8.0%; IL-1B inflam inh: -8.9

Results for CCCCC(=O)Nc1ccccc1N1CCOCC1 ?
SW480 rerep: -5.0%; Giardia killer: -8.4; Vif-A3G inh: -1.3%; Vif-APOBEC3F blk: inconclusive; MCF10A rereplic: inconclusive; IL-1B inflam inh: 20.7

Results for CCOC(=O)c1ccsc1NC(=O)CCS(=O)(=O)c1ccccc1 ?
SW480 rerep: inconclusive; Giardia killer: 30.1; Vif-A3G inh: -28.0%; Vif-APOBEC3F blk: -1.6%; MCF10A rereplic: -1.0%; IL-1B inflam inh: -81.5*

How did COc1cc(-c2cnc3c(NC(C)=O)cc(-c4cccc(C(=O)NCCO)c4)cn23)cc(OC)c1OC do in these assays?
Vif-A3G inh: -12.8%; IL-1B inflam inh: 83.4

How did COCc1cc(C)nc(OCC(=O)N/N=C/c2ccc(O)cc2)c1C#N do in these assays?
SW480 rerep: 18.4µM*; Giardia killer: -11.2; Vif-A3G inh: 0.3%; Vif-APOBEC3F blk: 7.1%; MCF10A rereplic: -0.8%; IL-1B inflam inh: -8.5

What do the screens show for `Cc1ccc2oc(-c3cccc(NC(=O)COc4ccc(Cl)cc4)c3C)nc2c1`?
Vif-A3G inh: 0.0%

What do the screens show for `NC1=NC(c2ccc(F)cc2)n2c(nc3ccccc32)N1` (stereo not given)?
SW480 rerep: inconclusive; Giardia killer: -4.3; Vif-A3G inh: -0.2%; Vif-APOBEC3F blk: -1.2%; MCF10A rereplic: 25.9µM*; IL-1B inflam inh: -5.4
